# PubChem BioAssay
# Legend:
# [1] = tested on: Human papillomavirus type 1a protein E7 (residues 44-93); assay: small molecules binding HPV E7 44-93 – biochemical, small-molecule microarray, residues 44-93, 635 nm fluorescence, primary screen (AID 1108); details: fluorescence 635 nm, higher = more signal;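 note: E7 fragment applied at 1 µg/mL in TBST for 1 h at 4 C; score combines spot fluorescence with its signal to noise ratio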
# [2] = hepatitis C replication reporter changes, two-sided – Huh7 cells, luciferase reporter, HCV replication inhibitor project, primary screen (AID 1109); details: Huh7 HCV replicon luciferase reporter, 48 h; higher = more signal;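 note: huh7 hepatoma cells harbouring a luciferase neomycin HCV replicon reporter; luciferase luminescence as measure of HCV replicon replication; test concentration not given here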
# [3] = molecular target: Left-right determination factor 2 (Homo sapiens) (UniProt O00292); assay: small molecules binding LEFTY2 protein – biochemical, small-molecule microarray, 635 nm fluorescence scan, primary screen (AID 1110); details: higher = more signal
# [4] = molecular target: Calmodulin-1 (Homo sapiens) (UniProt P0DP23); assay: small molecules binding calmodulin-1 with EGTA – biochemical, small-molecule microarray, Cy5-labelled CALM1, profiling panel (AID 1111); details: Cy5-CALM1 binding fluorescence, higher = more signal;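 note: labelled calmodulin applied in Tris saline Tween buffer holding calcium plus EGTA and DTT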
# [5] = molecular target: Calmodulin-1 (Homo sapiens) (UniProt P0DP23); assay: small molecules binding Ca-loaded calmodulin-1 – biochemical, small-molecule microarray, Cy5-labelled CALM1, plus calcium, artefact control for SMM control-protein annotation, profiling panel (AID 1112); details: Cy5-CALM1 binding fluorescence, higher = more signal;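 note: score merges spot fluorescence with signal to noise from triplicate slides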
# [6] = probe aWnt5a binding to arrayed compounds – biochemical, biotinylated probe, 635/667 nm fluorescence, primary screen (AID 1113); details: small-molecule microarray, higher = more signal;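 note: score merges 667 nm fluorescence intensity with signal-to-noise per printed feature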
# [7] = probe aShh binding to arrayed compounds – biochemical, biotinylated probe, 635/667 nm fluorescence, primary screen (AID 1114); details: small-molecule microarray, higher = more signal;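 note: probe is biotin-labelled aShh protein from a stem cell growth factor screen; measures binding of labelled protein to compounds printed on the slide; score merges feature fluorescence at 667 nm with signal-to-noise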
# [8] = probe aNog binding to arrayed compounds – biochemical, biotinylated probe, 635/667 nm fluorescence, primary screen (AID 1115); details: small-molecule microarray, higher = more signal;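 note: probe is biotinylated aNog protein used at 0.15 µg/mL for 1 h at 4 C; z-score combines 667 nm fluorescence of each spot with its signal to noise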
# [9] = molecular target: Torsin-1A-interacting protein 1 (Homo sapiens) (UniProt Q5JTV8); assay: compound microarray binding of lysate hLAP1 – cell lysate, small-molecule microarray, COS7 lysate, 635/667 nm fluorescence, primary screen (AID 1116); details: 635 nm fluorescence, higher = more signal
# [10] = molecular target: Alpha-bungarotoxin (Bungarus multicinctus) (UniProt P60615); assay: compounds binding labelled alpha-BTX control protein – biochemical, small-molecule microarray, Alexa647 label, 635/667 nm fluorescence, artefact control for SMM control protein annotation, profiling panel (AID 1117); details: alpha-BTX-A647 binding fluorescence, higher = more signal
# Chain of Alpha-bungarotoxin (Bungarus multicinctus) (P60615 whole entry, looked up): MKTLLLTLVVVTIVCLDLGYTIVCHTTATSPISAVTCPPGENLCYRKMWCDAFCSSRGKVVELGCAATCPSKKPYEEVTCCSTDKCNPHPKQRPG
# Chain of Left-right determination factor 2 (Homo sapiens) (O00292 whole entry, looked up): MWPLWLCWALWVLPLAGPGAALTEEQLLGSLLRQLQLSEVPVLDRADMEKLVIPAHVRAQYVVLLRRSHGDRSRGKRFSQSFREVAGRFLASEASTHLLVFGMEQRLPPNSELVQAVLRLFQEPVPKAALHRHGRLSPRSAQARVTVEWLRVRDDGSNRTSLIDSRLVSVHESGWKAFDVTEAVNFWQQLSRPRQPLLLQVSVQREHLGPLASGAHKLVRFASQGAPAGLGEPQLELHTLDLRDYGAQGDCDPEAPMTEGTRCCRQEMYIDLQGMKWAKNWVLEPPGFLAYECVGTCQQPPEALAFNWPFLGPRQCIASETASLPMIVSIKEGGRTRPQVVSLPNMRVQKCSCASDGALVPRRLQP
# Chain of Torsin-1A-interacting protein 1 (Homo sapiens) (Q5JTV8 whole entry, looked up): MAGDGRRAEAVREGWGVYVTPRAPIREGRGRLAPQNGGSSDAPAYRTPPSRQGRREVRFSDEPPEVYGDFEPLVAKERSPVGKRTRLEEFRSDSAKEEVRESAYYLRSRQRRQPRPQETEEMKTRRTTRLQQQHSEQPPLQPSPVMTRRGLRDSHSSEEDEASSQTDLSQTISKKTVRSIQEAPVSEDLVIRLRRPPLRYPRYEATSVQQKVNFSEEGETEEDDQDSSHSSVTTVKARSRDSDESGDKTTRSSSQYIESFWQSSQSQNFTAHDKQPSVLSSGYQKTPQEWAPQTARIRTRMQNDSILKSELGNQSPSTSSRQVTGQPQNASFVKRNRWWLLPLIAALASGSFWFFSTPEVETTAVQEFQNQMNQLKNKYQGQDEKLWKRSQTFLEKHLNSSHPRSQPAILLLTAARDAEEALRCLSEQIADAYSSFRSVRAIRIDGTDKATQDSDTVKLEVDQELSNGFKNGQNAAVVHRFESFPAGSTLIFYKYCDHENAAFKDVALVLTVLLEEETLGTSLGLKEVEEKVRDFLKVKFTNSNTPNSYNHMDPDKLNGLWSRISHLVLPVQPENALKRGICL
SMILES,composite z-score [1],z-score [2],composite z-score [3],composite z-score [4],composite z-score [5],composite z-score [6],composite z-score [7],composite z-score [8],composite z-score [9],composite z-score [10]
CC(C)NC(=O)[C@@H]1c2ccccc2C(=O)N(Cc2ccc(OC(F)(F)F)cc2)[C@H]1c1ccc(CO)cc1,0.973,-0.779,0.39,0.1,-0.126,0.265,0.637,-0.486,0.673,0.589
[N-]=[N+]=Nc1ccccc1[C@H]1OC(c2ccc(OCCCO)cc2)=N[C@@]1(Cc1ccccc1)C(=O)NCC(O)CO (stereo not given in full),1.38,-1.29,-1.04,1.04,1,0.119,0.257,0.0005,1.5,1.57
C=CCOC(=O)[C@H]1[C@@H]2C(=O)O[C@@H](c3ccccc3)[C@@H](c3ccccc3)N2[C@@H](c2ccc(OCCOC(=O)[C@H]3C[C@H]4C(=O)N[C@@H](CC(C)C)C(=O)N4[C@H]3c3ccc(O)cc3)cc2)[C@]12C(=O)Nc1ccccc12,1.42,-1.75,1.44,0.538,-0.273,0.0919,-0.066,-0.582,1.78,1.52
C[C@@H]1NC(=O)C([C@@H](C)OCc2ccccc2)NC(=O)[C@@]23C(=O)N[C@@H](Cc4ccccc4)C2[C@H](C)[C@@]2(C)O[C@H]2C3/C=C/C/C=C\CNC1=O (stereo not given in full),-0.663,-0.914,-0.238,-1.17,-1.85,-0.172,0.299,-0.423,-0.215,-0.0334
C[C@@H]1ON(c2ccccc2)[C@H](c2ccccc2)[C@H]1C(=O)O,-0.429,0.387,0.25,0.0717,-0.124,0.0377,-0.2,0.618,0.109,0.167
C=CCOC(=O)[C@H]1[C@@H]2C(=O)O[C@@H](c3ccccc3)[C@@H](c3ccccc3)N2[C@@H](c2ccc(OCCOC(=O)[C@@H]3C[C@@H]4C(=O)N[C@@H](CCCC[N+](C)(C)C)C(=O)N4[C@@H]3c3ccc(O)cc3)cc2)[C@]12C(=O)Nc1ccc(I)cc12,1.41,-2.84,0.668,0.167,-0.49,0.0324,0.203,1.06,1.84,0.74
COCCOC(=O)N1C(=O)[C@@]2(c3cc(C#CC4(O)CCCCCC4)ccc31)[C@H](c1ccc(O)cc1)N1[C@H](c3ccccc3)[C@H](c3ccccc3)OC(=O)[C@H]1[C@@H]2C(=O)N1CCCCCCC1,-0.622,-1.05,0.298,-0.39,-0.631,0.0742,0.0907,2.25,1.88,0.88
CCCN1C(=O)[C@]2(CCC(=O)OC(C)(C)C)N=C(c3ccc(OCCCO)cc3)O[C@@H]2c2ccccc21,1.17,-2.87,-0.399,-0.0977,-0.148,-0.124,0.0469,0.175,3.34,0.28
CCCNC(=O)[C@@]1(c2ccc([N+](=O)[O-])cc2)CC(=O)N(C(C)C)[C@@H]1c1ccc(CO)cc1,-0.603,0.0828,-0.649,-0.168,0.263,-0.18,-0.138,-0.326,-0.824,-0.276
CCOC(=O)C1=CC[C@@H](c2ccccc2)N(S(=O)(=O)c2ccc(C)cc2)[C@H]1c1ccccc1I,0.77,-0.839,0.316,1.82,0.944,-0.0195,-0.0769,-0.327,0.911,1.19
C=CCC(OC(C)=O)[C@@H]1[C@@H](N(Cc2ccc(-c3cccc(C(F)(F)F)c3)o2)C(=O)Cc2ccc(F)cc2)c2cc(OCCCO)ccc2N1C(=O)Cc1ccc2ccccc2c1 (stereo not given in full),-0.97,0.022,-0.511,-0.599,0.218,-0.0684,0.0684,-0.352,-0.016,-0.772
COC(=O)[C@]1(Cc2ccccc2)N=C(c2ccc(OCCCO)cc2)O[C@@H]1c1ccccc1CN=[N+]=[N-],1.37,-3.37,-0.383,0.63,-0.293,-0.0944,0.0796,0.537,1.11,1.01
C=C(COC)/C(=C/C[C@@H](OC(C)=O)c1ccccc1OCCO)c1cnc2ccccc2c1,1.17,-1.95,0.248,0.35,-0.716,-0.1,0.0796,0.329,1.73,1.56
COc1ccc([Si](C)(C)[C@@H]2[C@@H](CC(=O)N(CCO)Cc3ccccc3)O[C@]3(C(=O)N(Cc4ccc(I)cc4)c4ccccc43)[C@H]2C)cc1,0.684,-4.03,0.792,1.61,0.54,-0.0718,0.531,-0.0815,1.23,0.375
COc1ccc([Si](C)(C)[C@@H]2[C@@H](CC(=O)N3CCC[C@H]3CO)O[C@]3(C(=O)N(Cc4cccc(N5CCCCC5=O)c4)c4ccccc43)[C@H]2C)cc1,0.845,-2.57,0.415,0.336,0.0654,-0.148,0.0723,0.21,0.191,1.22
C=C(CCCC)/C(=C/C[C@H](OC(=O)c1ccncc1)c1cccc(OCCO)c1)c1cnc2ccccc2c1,1.39,-2.46,0.354,0.0734,-0.731,-0.0459,-0.0035,-0.0496,-0.064,0.551
CCCc1cc2c(n1CCc1ccc(Cl)cc1)C(C)C1CN(C(=O)c3ccccc3)C(C)(C(=O)OC)C21 (stereo not given),0.274,-2.1,-0.338,2.48,1.28,0.16,0.241,1.24,1.53,2.19
COC(=O)[C@@]1(Cc2ccc(F)cc2)[C@H]2c3cc(C(=O)N4CCCC4)n(Cc4ccccn4)c3C[C@H]2CN1C(=O)c1ccccc1,1.42,-1.73,-0.649,1.36,0.652,0.139,0.704,0.874,1.33,0.23
COc1ccc(C(O)C2C=CC3C(=O)N(c4ccccc4)C(=O)C3N2Nc2ccc(C#N)cc2)cc1OCc1ccccc1 (stereo not given),1.04,-0.738,-0.165,2.32,1.29,0.0497,0.171,0.1,2.54,1.16
C=CC[C@@]1(C(=O)N(C)C)N=C(c2ccc(OCCCO)cc2)O[C@@H]1c1ccccc1CN=[N+]=[N-],1.42,-2.67,0.681,1.79,0.366,0.0293,0.246,0.0919,1.23,1.35
O=C(NC1CC1)[C@@H]1c2ccccc2C(=O)N(Cc2ccc(OC(F)(F)F)cc2)[C@H]1c1ccc(CO)cc1,1.13,-1.06,0.108,0.168,1.06,-0.0758,-0.0735,-0.399,-0.436,-0.258
C=CCNC(=O)[C@H]1[C@@H]2C(=O)O[C@@H](c3ccccc3)[C@@H](c3ccccc3)N2[C@@H](c2ccc(OCCO)cc2)[C@]12C(=O)Nc1ccccc12,1.39,-1.4,-0.514,1.85,0.345,-0.0405,-0.0505,0.666,1.87,1.4
COc1ccc(NN2C(C(O)c3ccc(I)cc3)C=CC3C(=O)N(C4CCCCC4)C(=O)C32)cc1 (stereo not given),1.43,-2.6,0.349,1.21,0.679,0.18,-0.147,0.261,0.811,1.45
COc1cc(OC)c(C(O)C2C=CC3C(=O)N(c4ccccc4)C(=O)C3N2Nc2ccc(C(C)C)cc2)cc1Br (stereo not given),1.22,-0.533,0.513,1.34,0.382,0.238,0.158,1.68,0.695,1.92
NC(=O)N1C(=O)C2C(C1=O)C1C=C(CCCO)C2C(c2ccc(CN3CCCC3)cc2)N1Cc1sc2ccccc2c1Cl (stereo not given),0.53,-2.9,-0.292,0.302,0.424,-0.0735,-0.0146,-0.342,-0.218,0.187
